NIH3T3 tox: NIH 3T3 cell cytotoxicity | NIH 3T3 viability, CellTiter-Glo ATP luminescence, 48-72 h | Potency, µM (series often up to 96.7 µM), for inactives: at the highest dose activity change, negative = cytotoxicity, usual class: inhibitors | 4.3% of 94,000 active | AID 1345082; note: nearly all actives have a fitted effect of over 55% in size
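Luminescent ATP readout (CellTiter-Glo, 10 min RT) after 48 or 72 hr compound exposure of NIH 3T3 cells seeded at 400 cells/well in 1536-well format; quantitative HTS.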
FLuc inh: Photinus pyralis luciferase inhibition; purified P. pyralis luciferase, luminescence, biochemical; P08659; AID 1347043; 2.5% of 76,000 active; Potency, µM (doses to about 115 µM), actives largely listed as inhibitors; note: nearly all actives have a fitted effect of over 65% in size
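Biochemical qHTS: compound (6-point titration) added to 10uM D-luciferin plus 10uM ATP in Tris acetate pH 7.5 buffer with Mg, Tween-20 and BSA, then purified enzyme at 10nM; light output imaged.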
HEK293 tox: kills HEK 293 cells; HEK 293 viability, ATP luminescence (CellTiter-Glo), 48-72 h; Potency, µM (highest dose often 115 µM), for the others: at the top dose activity change, negative = cytotoxicity, usual class: inhibitors; 6.6% of 94,000 active; note: nearly all actives have a fitted effect of over 60% in size
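Cytotoxicity was scored by loss of ATP-coupled luminescence (CellTiter-Glo) in HEK 293 cells. Compound treatment ran 48 or 72 hr at 37 degree Celsius, 5% CO2, 95% humidity.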
GPT2 inhibitor: GPT2 alanine aminotransferase inhibition. Recombinant GPT2, coupled pyruvate oxidase/HRP Amplex Red fluorescence. Q8TD30. AID 1671188. Potency, µM (series often up to 57.7 µM), without a hit: at the highest dose activity change, negative = inhibition, most hits filed as inhibitors. 0.25% of 100,000 active; note: nearly all actives have a fitted effect of over 60% in size
Target sequence (Q8TD30 whole entry, looked up): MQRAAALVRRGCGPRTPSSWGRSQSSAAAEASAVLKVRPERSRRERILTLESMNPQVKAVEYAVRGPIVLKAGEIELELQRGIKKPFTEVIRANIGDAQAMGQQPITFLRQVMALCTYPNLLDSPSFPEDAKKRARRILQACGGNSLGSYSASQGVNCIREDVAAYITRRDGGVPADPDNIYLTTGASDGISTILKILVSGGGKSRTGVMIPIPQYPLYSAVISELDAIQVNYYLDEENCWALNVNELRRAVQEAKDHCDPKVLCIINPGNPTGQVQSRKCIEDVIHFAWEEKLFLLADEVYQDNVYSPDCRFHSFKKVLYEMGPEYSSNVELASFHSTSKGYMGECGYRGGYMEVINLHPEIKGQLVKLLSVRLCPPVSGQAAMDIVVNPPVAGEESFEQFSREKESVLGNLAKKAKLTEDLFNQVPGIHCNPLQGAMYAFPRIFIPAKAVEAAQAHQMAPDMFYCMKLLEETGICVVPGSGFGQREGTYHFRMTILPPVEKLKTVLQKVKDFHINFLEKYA
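Recombinant GPT2 (10ng/uL) with 250uM a-KG and 2mM L-alanine, 30 min at room temperature, in HEPES pH 7.5 buffer. Pyruvate detected by pyruvate oxidase/HRP/Amplex Red fluorescence after 30 min in the dark; AOA (50uM) as positive control.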
hNpr1 antagonist: antagonists of human natriuretic peptide receptor Npr1; HEK293 hNpr1 GloSensor cGMP, ANP-stimulated luminescence; P16066; AID 1347048; 1.6% of 76,000 active; Potency, µM (highest dose often 46.3 µM), without a hit: top-dose activity change, negative = inhibition, hits mostly inhibitors; calls by dose curve; note: nearly all actives have a fitted effect of over 60% in size
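Compound pre-incubated 30 min at room temperature on GloSensor-loaded HEK293 cells stably carrying hNpr1 and the pGS-40F cGMP biosensor. Stimulation uses hNppA at 0.1 nM final; luminescence is taken at baseline and 20 min post-agonist.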
* = called active by the depositor; i = inactive; ? = inconclusive; . = not tested or not shown; [ ] = dose if it differs, or a comment. Compounds with a hit are over-represented: about 10% of the library has one in this group of screens. Unless noted, calls come from the whole dose curve; as a rule, active = well fitted curve in the direction sought with a large enough effect; inconclusive = small, poorly fitted or top-dose-only effect, or another doubt; inactive = no such curve, though single readings can be large; an effect the other way counts as inactive or inconclusive. % is set by controls: 0 for no effect and ±100 for the full control effect; potency is the fitted concentration of half-maximal effect.

SMILES	NIH3T3 tox	FLuc inh	HEK293 tox	GPT2 inhibitor	hNpr1 antagonist
CCCNC(=O)[C@@H]1Cc2cn(Cc3nccn3C)c3cccc(c23)[C@H](CC(C)C)N1	100µM*	i	44.7µM*	-3.1%[88.5 µM]	-2.4%[70.6 µM]
CN(C)c1ccc(CN2CCCC3(C2)C(=NC2CCCCC2)NC(=O)N3c2cc(F)cc(F)c2)cc1 (stereo not drawn)	?	.	79.4µM*	i	.
CCOC(=O)[C@@H]1CN(C(=O)NC2CCCC2)[C@H]2c3ccc(OC)cc3O[C@@H]12	?	.	50.1µM*	.	.
O=C(c1ccccc1F)N1CC(Oc2ccc(-c3nc(-c4ccccc4)no3)cc2)C1	44.7µM*	?	28.2µM*	-11.7%	7.08µM*
O=C(NCCc1ccncc1)c1cccc2c1CCN2C(=O)Nc1ccc(F)cc1	?	0.251µM*	?	-4.7%	3.55µM*
Cc1cccc(CN2CCc3ncc(C(=O)NCCC(C)C)n3CC2)c1	?	i	39.8µM*	-12.6%[88.5 µM]	-8.3%[70.6 µM]
CN1CC(=O)N(C2CCCNCC2)Cc2c(NCC(C)(C)C)ncnc21 (stereo not drawn)	-0.8%	.	i	3.6%	.
CC(=O)Nc1cccc(-c2cc3c(ccn3C)c(C(=O)NCc3c(C)cc(C)[nH]c3=O)n2)c1	-24.8%	i	?	2.1%	3.6%
COc1cc(F)cc(-c2ccc(COc3ccc4c(cnn4CCC(=O)O)c3)cc2)c1	?	?	?	-3.1%[88.5 µM]	0.2%[70.6 µM]
O=C(NCc1ccccc1)c1ccccc1OC1CN(Cc2cccnc2Cl)C1	?	.	44.7µM*	i	.
CCC(C)Oc1ccc(CNC(=O)c2cn(CCN)nn2)cc1 (stereo not drawn)	?	i	31.6µM*	3.6%	2.5%
CCOc1ccccc1C(=O)N1CCN(C(=O)c2nnn3c2COC(c2ccc(Cl)cc2)C3)CC1 (stereo not drawn)	?	i	31.6µM*	i	?
CCOCCCNc1ncnc2c1CN(c1cccc(C)c1)C(=O)CN2C	-24.0%	.	-0.1%	?	.
CC(C)c1nc2c(c(-c3ccc(Cl)cc3)n1)CCN(Cc1ccc(C#N)cc1)CC2	?	.	39.8µM*	-8.9%	.
O=C(NCc1ccccc1)C1CCC(=O)N1C1CCN(C(=O)c2ccc(F)cc2F)CC1 (stereo not drawn)	-11.7%	i	-14.4%	i	1.7%
COCCN1Cc2ccc(Nc3ccc(OC)cc3)nc2C(C)(C(=O)NC(C)C)C1 (stereo not drawn)	?	i	?	i	6.3%[70.6 µM]
O=C(NC1CCCCC1)C1CCCCN1Cc1ccc(-c2ccsc2)cc1 (stereo not drawn)	-50.6%	.	39.8µM*	-12.2%	.
O=C(N[C@H]1CCN2C(=O)c3cc(-c4cccc(C(F)(F)F)c4)ccc3NC(=O)[C@@H]2C1)c1ccncc1	?	i	39.8µM*	2.9%	-1.6%
COc1ccccc1-c1ccnc(N[C@H]2CO[C@H]3[C@@H]2OC[C@@H]3NC(=O)c2ccccc2)n1	-0.4%[174 µM]	i	?	1.3%[88.5 µM]	-24.0%[70.6 µM]
Nc1nccc(N2CCCC(Cc3ccccc3F)(C(=O)O)C2)n1 (stereo not drawn)	i	i	2.8%	-17.1%[11.5 µM]	6.4%
Cc1ccc(NC(=O)C2CC(=O)N(c3n[nH]c4cccc(F)c34)C2)nc1 (stereo not drawn)	i	i	5.6%	i	5.1%
COc1cccc(N2C(=O)NC(=NC3CCCCC3)C23CCN(CCC(C)C)CC3)c1	i	.	-3.2%	i	.
Cc1cccc(CN2CC[C@@H]3OCC(=O)N(Cc4ccccc4)[C@H]3CC2)c1	100µM*	i	100µM*	-12.3%[88.5 µM]	-1.8%[70.6 µM]
C[C@H]1[C@@H]2[C@H]3OC(=O)[C@@H](C)[C@@H]3CC[C@@]2(C)CC[C@@H]1NC(=O)c1ccccn1	-21.9%[174 µM]	i	100µM*	-1.8%[88.5 µM]	-14.4%[70.6 µM]
COc1ccc(Nc2ccnc(N3CCC(C(=O)N4CCC(c5ccccc5)CC4)CC3)n2)cc1	20µM*	.	12.6µM*	i	.
Cc1cc(F)ccc1OC1CN(Cc2ccccc2)C1	89.1µM*	i	?	?	0.0%[70.6 µM]
Cc1nn(-c2ccccc2)c(C)c1[C@@H]1C=C[C@@H](NC(=O)c2ccc(N(C)C)cc2)C1	?	?	70.8µM*	3.7%[88.5 µM]	?

High-throughput results from PubChem.
